Consider 3 compounds from ChEMBL document CHEMBL1157539, “Thousands of chemical starting points for antimalarial lead identification” (Nature, 2010).

The term Inhibition denotes the drop in the measured response relative to a control, in per cent. Read a low Inhibition as little suppression.

Each structure is given as a SMILES string.

Holding throughout (assay type): functional
Experiment [1] relates to Plasmodium falciparum. In words: GSK_TCMDC: Inhibition of Plasmodium falciparum 3D7 in whole red blood cells, using parasite LDH activity as an index of growth. Test compounds present at 2uM.
In experiment [2] the test system is Plasmodium falciparum. In words: GSK_TCMDC: Inhibition of Plasmodium falciparum Dd2 in whole red blood cells, using parasite LDH activity as an index of growth. Test compounds present at 2uM.
For experiment [3], the system named is HepG2. In words: GSK_TCMDC: Percent inhibition of human HepG2 cell line. Test compounds present at 10uM.

Regarding `Cc1nc(Nc2ccc(F)cc2)nc(N2CCc3cc(O)ccc3C2C)c1C.Cl` (centres undefined), the Inhibition in experiment [1] turned out to be 99%; in experiment [2], 97%; in experiment [3] it was 0%.

Take `Cc1cc(Nc2ccc(Cl)c(Cl)c2)n2nc(C)nc2n1`: the Inhibition worked out at 97% in experiment [1], 97% in experiment [2] and 6% in experiment [3].

`COc1ccccc1CCNC(=O)c1cnc(N2CCN(c3ccncc3)CC2)c(Cl)c1.O=C(O)C(F)(F)F`: the Inhibition in experiment [1] stood at 98%; in experiment [2], 54%; in experiment [3], 30%.
